Laboratory results from article PMC4242493, “Sequence specificity incompletely defines the genome-wide occupancy of Myc”.
Whole data set: some 33,000 sequences, median “normalized occupancy” near 0.075, cut for the highest 2% near 0.095. For the sample, the highest values were picked, then their nearest neighbours and some sequences at random.

Molecular target: MaxL homodimer (Homo sapiens, UniProt P61244 1-160)
Test: universal protein-binding microarray (PBM); PBS-based mixture, 10 nM His-tagged protein dimer, 2% milk, 200 ng/uL BSA, 50 ng/uL salmon testes DNA, 0.02% TX-100; detection with Alexa 488 anti-His antibody;; high values mean tight binding
Details: protein: recombinant; tags: C-terminal His-tag (pET21a); chain copies: 2; dsDNA, one strand shown
Summary of the method: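 Arrays of the 'all 10-mer' universal design (Agilent 4 x 44 K) were exposed to 10 nM His-tagged protein dimer, stained with 10 ng/μL fluorophore-conjugated anti-His antibody and read on a GenePix 4400A to give a fluorescence intensity for each 8-mer. Binding occupancy is each intensity divided by the highest-ranked intensity.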

Chain of MaxL homodimer (P61244 whole entry): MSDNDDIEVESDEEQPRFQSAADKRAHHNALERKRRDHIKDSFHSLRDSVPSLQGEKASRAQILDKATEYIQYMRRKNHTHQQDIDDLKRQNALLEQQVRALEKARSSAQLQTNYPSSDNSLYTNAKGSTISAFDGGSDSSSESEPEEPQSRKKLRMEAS

Sequence | binding signal [normalized occupancy]
AATGTGCG | 0.0957
AGAATGTG | 0.0881
GTGACCCA | 0.0762
CACATGAA | 0.104
AACAGGTC | 0.0733
CCCATGTC | 0.0854
CACGTGAC | 0.464
CGTTACAC | 0.0819
AGCGCATC | 0.0737
GATGTCCA | 0.0757
AGGTGCAC | 0.0767
ATACACGC | 0.102
GCATGCTA | 0.112
CCTGCATC | 0.0807
GACCATAC | 0.0805
GCAAAGGA | 0.0773
GAGGAAGA | 0.075
GAGCATCA | 0.0734
ATCATATA | 0.0893
AAGAGGAA | 0.0726
ACACGCCA | 0.0895
AACGTAGC | 0.0749
CATATGAA | 0.088
AGCGTGAC | 0.101
ACGTGAGG | 0.0969

Sequence | binding signal [normalized occupancy]
CAACGCTA | 0.0734
GGAGAGCA | 0.0742
AGACCATC | 0.0766
CACATGCA | 0.138
GGTTCTAC | 0.0735
CAGCATAG | 0.0739
CACGTGTC | 0.574
CATGCGCG | 0.11
CCTCCATC | 0.0784
AACACGAT | 0.0845
AAATGTGT | 0.0811
CAAGCTGG | 0.0721
CTAATATA | 0.0824
ATGTGACG | 0.0922
TACCTTAA | 0.072
GGACGGCA | 0.0718
AACGTTGT | 0.0817
CCCCGCAG | 0.072
TACGTTGA | 0.082
ATCGTCGA | 0.0747
CATATGGA | 0.095
CCACGACG | 0.0811
ACGGCGTC | 0.0722
ACGCATTG | 0.0891
ATTCATAA | 0.0836

Sequence | binding signal [normalized occupancy]
ATGTTCAG | 0.0809
TTCTCAAA | 0.0808
CACACGTC | 0.0858
ACACATAT | 0.0874
GCGTGCCC | 0.0965
AAAGGCAG | 0.0731
CTCGTGGC | 0.119
CAGATAAA | 0.078
ATCGTTCG | 0.0755
CATGCTCA | 0.099
GAGTGAGA | 0.0795
TCACGTGA | 0.19
ACGTGCGC | 0.113
CTGACACC | 0.0794
CATTTGTA | 0.0834
ACTCGTGG | 0.0955
GAATCCTA | 0.0741
AATGTTAC | 0.0779
CACACGAA | 0.0853
TAATTGTA | 0.0773
GCATGTCC | 0.0929
ACATGCGG | 0.129
AGTGCGCA | 0.076
CAAATGCC | 0.0743
AGATGTTA | 0.0811

Sequence | binding signal [normalized occupancy]
TATGCTCA | 0.0848
TATGTGCA | 0.084
CTCGTGCA | 0.1
ACATGAAT | 0.0965
GAGTTGCC | 0.0729
AAACGTTT | 0.0755
CCACGCGC | 0.157
ACCCCATG | 0.102
ACTCATGC | 0.0969
GAATGTGC | 0.0815
AGGGAGCA | 0.0728
AGCGTATG | 0.0754
CCATGTCG | 0.0843
CCAAACGC | 0.073
AGCTCGTG | 0.0836
GTCGTGCA | 0.0855
ACAACACG | 0.0955
ACACAGGC | 0.0789
GTGCCTTA | 0.0789
AGATTATC | 0.0807
ACAAATGT | 0.079
AAGCGCGT | 0.0758
